# Laboratory results reported in PubChem BioAssay (Tox21).
# Activity calls are given as the source filed them. A call without a number means that no potency is given here. Unless noted, the call rests on the fitted dose curve; in most records, active means well fitted curve in the direction sought with a large enough effect in the repeat runs; inconclusive means weak or mixed curves; inactive means no such curve, though single readings can be large; an effect the other way counts as inactive or inconclusive.
# Legend:
# [1] = qHTS assay to test for compound auto fluorescence at 535 nm (green) in HepG2 cells (AID 720675); further: potency means the concentration at half of the fitted maximal effect
# [2] = qHTS assay to test for compound auto fluorescence at 460 nm (blue) in HEK293 cell free culture (AID 720681)
# Procedure, shortened: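 Test compounds were pinned into cell-free culture medium (DMEM with 10% FBS) and fluorescence was read directly at Ex/Em 405/460 nm. Signals were expressed as fluorescence equivalents of triamterene, with DMSO vehicle as control.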
# [3] = qHTS assay to test for compound auto fluorescence at 535 nm (green) in HepG2 cell free culture (AID 720686); further: potency means the concentration at half of the fitted maximal effect
# [4] = target: Glucocorticoid receptor (Homo sapiens) (UniProt P04150); assay: qHTS assay to identify small molecule agonists of the glucocorticoid receptor (GR) signaling pathway (AID 720691; active means well fitted activation curve with a large enough effect in the signal ratio in the repeat runs, not every such curve was filed as active; inconclusive means weak or mixed curves, or effect the other way; inactive means no such curve, though single readings can be large or run the other way; the % refers to the signal ratio)
# Procedure, shortened: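 Agonist-mode qHTS in HeLa cells stably expressing a glucocorticoid-response-element beta-lactamase reporter. Fluorescence intensity read with FRET substrate (2 h, room temperature) after 18 h compound treatment at 37 C.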
# [5] = qHTS assay to identify small molecule antagonists of the glucocorticoid receptor (GR) signaling pathway - cell viability counter screen (AID 720693); further: nearly all actives have a fitted effect of over 55% in size; further: potency means the concentration at half of the fitted maximal effect
# [6] = qHTS assay for identifying genotoxic compounds that show differential cytotoxicity against isogenic chicken DT40 cell lines with known DNA damage response pathways - Rev3 mutant cell line (AID 743014); further: nearly all actives have a fitted effect of over 55% in size; further: potency means the concentration at half of the fitted maximal effect
# [7] = qHTS assay for identifying genotoxic compounds that show differential cytotoxicity against isogenic chicken DT40 cell lines with known DNA damage response pathways - Rad54/Ku70 mutant cell line (AID 743015); further: nearly all actives have a fitted effect of over 60% in size; further: potency means the concentration at half of the fitted maximal effect
# [8] = qHTS assay to identify small molecule antagonists of the androgen receptor (AR) signaling pathway using the MDA cell line - cell viability counter screen (AID 743041; further: nearly all actives have a fitted effect of over 45% in size)
# Procedure, shortened: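 qHTS viability read-out; MDA-kb2 AR-luc; R1881-stimulated; 16 h exposure at 37C, 0% CO2; CellTiter-Fluor, 30 min; fluorescence intensity.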
# [9] = target: Estrogen receptor (Homo sapiens) (UniProt P03372); assay: qHTS assay to identify small molecule agonists of the estrogen receptor alpha (ER-alpha) signaling pathway (AID 743075; calls by dose curve;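 further: HEK293 GripTite cells with ER-alpha and UAS-driven beta-lactamase reporter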; further: potency means the concentration at half of the fitted maximal effect)
# [10] = target: Estrogen receptor (Homo sapiens) (UniProt P03372); assay: qHTS assay to identify small molecule agonists of the estrogen receptor alpha (ER-alpha) signaling pathway using the BG1 cell line (AID 743079); further: nearly all actives have a fitted effect of over 20% in size
# [11] = qHTS assay to identify small molecule antagonists of the estrogen receptor alpha (ER-alpha) signaling pathway using the BG1 cell line (AID 743080; calls by dose curve;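 further: BG1 cells stimulated with 17beta-estradiol alongside compound; series mostly up to about 70 µM; nearly all actives have a fitted effect of over 25% in size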)
# Procedure, shortened: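 Readout is ONE-Glo luminescence, taken 30 min at room temperature after reagent addition, preceded by a CellTiter-Fluor viability read; BG1-Luc-4E2 cells had received compound and 17beta-estradiol for 21.5 h at 37 C.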
# [12] = target: Aryl hydrocarbon receptor (Homo sapiens) (UniProt P35869); assay: qHTS assay to identify small molecule that activate the aryl hydrocarbon receptor (AhR) signaling pathway (AID 743085); further: nearly all actives have a fitted effect of over 15% in size; further: potency means the concentration at half of the fitted maximal effect;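 on activation: HG2L7.5c1 human HepG2 liver cells with stably integrated DRE-driven firefly reporter; series mostly up to about 70 µM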
# Procedure, shortened: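 Cell line HG2L7.5c1 (human hepatoma, 20× DRE-luc). Plated, 5 h 37C, compound/DMSO added, 24 h 37C. CellTiter-Fluor 30 min 37C → fluorescence; then ONE-Glo 30 min RT → luminescence.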
# [13] = target: Peroxisome proliferator-activated receptor gamma (Homo sapiens) (UniProt P37231); assay: qHTS assay to identify small molecule agonists of the peroxisome proliferator-activated receptor gamma (PPARg) signaling pathway (AID 743094; active means well fitted activation curve with a large enough effect in the signal ratio in the repeat runs, not every such curve was filed as active; inconclusive means weak or mixed curves, or effect the other way; inactive means no such curve, though single readings can be large or run the other way; the % refers to the signal ratio; further: potency means the concentration at half of the fitted maximal effect)
# Procedure, shortened: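 Agonist activity was taken from a beta-lactamase reporter (FRET substrate, 1 h at room temperature) in HEK293H cells carrying a PPARg UAS-bla construct. Compounds in DMSO were incubated 17 h at 37C after a 5 h cell pre-incubation.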
# [14] = target: Nuclear receptor subfamily 1 group I member 2 (Homo sapiens) (UniProt O75469); assay: CYP3A4 induction through human pregnane X receptor (PXR) by small molecules, qHTS assay (AID 1346984); further: nearly all actives have a fitted effect of over 40% in size; further: potency means the concentration at half of the fitted maximal effect
# Procedure, shortened: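 Read-out is luminescence after One-Glo addition, following a 3 hr, 37C incubation with Luciferin-IPA CYP3A4 substrate (3uM final). Before that, compounds were on DPX-2 cells (HepG2 co-transfected with PXR element plus CYP3A4-promoter luciferase) for 24 hr at 37C.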
# [15] = target: Nuclear receptor subfamily 1 group I member 2 (Homo sapiens) (UniProt O75469); assay: Human pregnane X receptor (PXR) activation by small molecules, qHTS assay (AID 1346985); further: nearly all actives have a fitted effect of over 40% in size; further: potency means the concentration at half of the fitted maximal effect
# Procedure, shortened: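 DPX-2 cells (HepG2 co-transfected with a PXR response element and a CYP3A4-promoter luciferase construct) were seeded at 2,000 per well, rested 5 hr at 37C, then exposed to DMSO-dissolved compounds for 24 hr. Activation was read as luciferase luminescence.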
# [16] = qHTS assay for small molecule disruptors of the mitochondrial membrane potential (AID 720635); further: potency means the concentration at half of the fitted maximal effect
# Procedure, shortened: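 HepG2 cells (2,000/well) attached overnight at 37C, then took compound for 1 hr at 37C, 5% CO2. Mito-MPS dye was added for 30 min; fluorescence was read at 490/535 nm (monomers) and 540/590 nm (aggregates).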
# [17] = qHTS assay to test for compound auto fluorescence at 590 nm (red) in HEK293 cells (AID 720679)
# Procedure, shortened: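 Red autofluorescence, HEK293 cells: 2,000 cells/well; attach 4-5 hr 37C; add 23 nL cpd or DMSO; incubate o/n 37C 5% CO2; read Ex540/Em590; Rose Bengal sodium reference.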
# [18] = qHTS assay to test for compound auto fluorescence at 590 nm (red) in HepG2 cell free culture (AID 720684)
# Procedure, shortened: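 Readout: intrinsic compound fluorescence at 590 nm emission after 540 nm excitation, scaled to Rose Bengal sodium. Matrix was cell-free MEM with 10% FBS; DMSO vehicle wells served as control.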
# [19] = qHTS assay to identify small molecule antagonists of the thyroid receptor (TR) signaling pathway (AID 743065); further: nearly all actives have a fitted effect of over 55% in size; further: potency means the concentration at half of the fitted maximal effect
# Procedure, shortened: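 GH3.TRE-Luc rat pituitary cells carrying two TR response elements driving luciferase were plated for 4 h, given compound plus 1 nM T3 (final), and incubated 23.5 h at 37 C. ONE-Glo luminescence measured reporter inhibition; CellTiter-Fluor fluorescence tracked cytotoxicity.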
# [20] = qHTS assay to identify small molecule antagonists of the thyroid receptor (TR) signaling pathway - cell viability counter screen (AID 743064); further: nearly all actives have a fitted effect of over 50% in size; further: potency means the concentration at half of the fitted maximal effect
# Procedure, shortened: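 Fluorescence from CellTiter-Fluor, added after 23.5 h exposure at 37 °C, reported viability of GH3.TRE-Luc cells co-treated with compound and 1 nM T3. Measured in the same wells as the luciferase TR readout.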
# Tags describe the fitted curve by direction and shape or compound fluorescence and quenching.
# Sequence of Estrogen receptor (Homo sapiens) (P03372 whole entry, looked up): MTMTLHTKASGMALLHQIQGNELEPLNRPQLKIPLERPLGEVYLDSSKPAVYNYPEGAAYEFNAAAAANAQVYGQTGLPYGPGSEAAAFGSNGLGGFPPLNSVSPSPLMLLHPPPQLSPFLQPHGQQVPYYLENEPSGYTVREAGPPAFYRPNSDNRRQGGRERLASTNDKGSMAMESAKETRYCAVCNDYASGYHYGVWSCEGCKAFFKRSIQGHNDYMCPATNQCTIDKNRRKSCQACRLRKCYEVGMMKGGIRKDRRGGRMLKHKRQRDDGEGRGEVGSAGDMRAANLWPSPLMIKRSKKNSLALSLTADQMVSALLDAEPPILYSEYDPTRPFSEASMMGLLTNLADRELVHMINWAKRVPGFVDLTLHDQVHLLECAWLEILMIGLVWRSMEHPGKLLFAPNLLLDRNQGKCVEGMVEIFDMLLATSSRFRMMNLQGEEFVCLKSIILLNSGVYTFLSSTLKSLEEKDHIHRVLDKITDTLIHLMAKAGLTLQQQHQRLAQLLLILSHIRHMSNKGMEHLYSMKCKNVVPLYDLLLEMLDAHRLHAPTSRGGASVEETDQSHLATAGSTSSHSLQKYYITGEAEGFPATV
# Sequence of Peroxisome proliferator-activated receptor gamma (Homo sapiens) (P37231 whole entry, looked up): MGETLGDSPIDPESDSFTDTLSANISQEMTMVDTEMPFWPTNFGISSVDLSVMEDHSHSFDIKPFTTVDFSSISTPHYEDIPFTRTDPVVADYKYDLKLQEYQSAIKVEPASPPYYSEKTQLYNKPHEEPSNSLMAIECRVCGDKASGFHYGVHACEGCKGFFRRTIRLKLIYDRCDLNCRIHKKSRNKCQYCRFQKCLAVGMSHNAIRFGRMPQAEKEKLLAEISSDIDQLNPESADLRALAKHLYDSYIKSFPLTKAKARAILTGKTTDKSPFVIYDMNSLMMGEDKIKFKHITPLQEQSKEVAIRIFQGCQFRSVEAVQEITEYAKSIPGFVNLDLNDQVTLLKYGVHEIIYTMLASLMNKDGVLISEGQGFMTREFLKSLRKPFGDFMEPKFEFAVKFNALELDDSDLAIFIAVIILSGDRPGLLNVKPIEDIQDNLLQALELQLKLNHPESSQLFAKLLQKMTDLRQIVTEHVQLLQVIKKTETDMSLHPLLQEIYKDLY
# Sequence of Glucocorticoid receptor (Homo sapiens) (P04150 whole entry, looked up): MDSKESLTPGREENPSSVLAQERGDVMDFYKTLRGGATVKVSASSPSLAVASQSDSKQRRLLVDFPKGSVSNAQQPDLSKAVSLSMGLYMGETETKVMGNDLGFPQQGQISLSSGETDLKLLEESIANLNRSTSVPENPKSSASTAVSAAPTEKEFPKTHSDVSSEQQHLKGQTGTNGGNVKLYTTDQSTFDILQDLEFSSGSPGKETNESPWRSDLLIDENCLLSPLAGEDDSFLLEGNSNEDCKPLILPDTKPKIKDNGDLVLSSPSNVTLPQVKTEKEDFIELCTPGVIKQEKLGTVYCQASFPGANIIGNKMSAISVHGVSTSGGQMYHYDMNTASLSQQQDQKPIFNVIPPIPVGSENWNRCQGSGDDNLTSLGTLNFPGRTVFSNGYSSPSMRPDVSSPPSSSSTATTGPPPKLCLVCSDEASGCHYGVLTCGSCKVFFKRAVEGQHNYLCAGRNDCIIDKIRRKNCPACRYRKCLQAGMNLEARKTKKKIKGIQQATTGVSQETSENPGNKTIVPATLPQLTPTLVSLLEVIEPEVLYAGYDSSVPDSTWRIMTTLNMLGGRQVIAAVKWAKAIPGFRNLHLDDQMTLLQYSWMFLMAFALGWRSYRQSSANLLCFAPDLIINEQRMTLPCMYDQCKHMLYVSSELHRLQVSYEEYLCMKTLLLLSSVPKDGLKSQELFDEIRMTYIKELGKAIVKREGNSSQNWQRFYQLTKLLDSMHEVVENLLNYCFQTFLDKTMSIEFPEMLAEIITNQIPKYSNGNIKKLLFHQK
# Sequence of Aryl hydrocarbon receptor (Homo sapiens) (P35869 whole entry, looked up): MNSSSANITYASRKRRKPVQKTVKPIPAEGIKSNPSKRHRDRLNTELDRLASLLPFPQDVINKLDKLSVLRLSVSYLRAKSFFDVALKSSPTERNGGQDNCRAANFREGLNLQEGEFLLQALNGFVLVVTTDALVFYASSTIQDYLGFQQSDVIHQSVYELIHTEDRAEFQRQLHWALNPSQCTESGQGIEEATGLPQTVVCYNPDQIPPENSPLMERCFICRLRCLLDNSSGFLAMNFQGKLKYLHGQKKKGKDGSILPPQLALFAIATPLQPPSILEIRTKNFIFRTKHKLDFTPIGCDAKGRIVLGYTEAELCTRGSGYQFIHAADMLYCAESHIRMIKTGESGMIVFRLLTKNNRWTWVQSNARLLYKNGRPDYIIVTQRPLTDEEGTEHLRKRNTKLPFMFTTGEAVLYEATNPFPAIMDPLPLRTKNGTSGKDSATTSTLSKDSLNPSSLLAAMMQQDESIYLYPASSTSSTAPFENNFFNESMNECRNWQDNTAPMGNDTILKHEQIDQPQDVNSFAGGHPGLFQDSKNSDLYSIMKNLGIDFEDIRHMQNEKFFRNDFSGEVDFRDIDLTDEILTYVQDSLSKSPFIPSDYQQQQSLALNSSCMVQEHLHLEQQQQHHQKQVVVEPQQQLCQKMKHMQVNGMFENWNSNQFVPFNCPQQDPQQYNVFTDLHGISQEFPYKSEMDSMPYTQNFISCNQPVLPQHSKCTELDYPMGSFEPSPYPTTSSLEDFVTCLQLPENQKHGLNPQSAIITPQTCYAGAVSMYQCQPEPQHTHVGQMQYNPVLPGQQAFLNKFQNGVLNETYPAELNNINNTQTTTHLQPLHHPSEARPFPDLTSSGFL
Compound,Potency [1],Potency [2],Potency [3],Potency [4],Potency [5],Potency [6],Potency [7],Potency [8],Potency [9],Potency [10],Potency [11],Potency [12],Potency [13],Potency [14],Potency [15],Potency [16],outcome [17],outcome [18],Potency [19],Potency [20]
O=C1OC2(c3cc(Br)c(O)cc3Oc3c2cc(Br)c(O)[c]3[Hg])c2ccccc21 (centres undefined),10 µM (active),inactive,10 µM [fluorescent] (active),inactive,inactive,11.4 µM (active),10.1 µM (active),inactive,inactive,inactive,inactive,inactive,inactive,inactive,inactive,–,–,–,–,–
COc1ccc2c3c1O[C@H]1[C@@H](O)C=C[C@H]4[C@@H](C2)NCC[C@@]341,inactive,inactive,inactive,inactive,–,inactive,inactive,inactive,inactive,inactive,inactive,inactive,inactive,inactive,inactive,inactive,inactive,inactive,inactive,–
COC([CH2][Hg])CNC(=O)c1ccccc1OCC(=O)O (centres undefined),inactive,inactive,inactive,inactive,inactive,–,2.98 µM (active),inactive,inactive,inactive,inactive,–,–,inactive,inactive,inactive,inactive,inactive,–,inactive
c1cc2c(c(NC3=NCCN3)c1)CCCC2,inactive,inactive,inactive,inactive,inactive,–,–,inactive,–,–,–,–,–,inactive,inactive,inactive,inactive,inactive,–,–
O=C1C=C2C=C[C@@H]3C[C@@]2(O1)[C@H]1CCCCN31,inactive,–,inactive,inactive,inactive,10.6 µM (active),5.96 µM (active),–,inactive,–,–,inactive,–,inactive,–,–,inactive,inactive,6.68 µM (active),11.9 µM (active)
CCOc1ccc2c3c1O[C@H]1[C@@H](O)C=C[C@H]4[C@@H](C2)N(C)CC[C@@]341,inactive,inactive,inactive,inactive,inactive,–,inactive,inactive,inactive,inactive,inactive,–,inactive,7.94 µM (active),inactive,inactive,inactive,–,–,–
[H+].[H+].[Hg+2].[O-]B([O-])[O-].[c-]1ccccc1,inactive,inactive,–,–,2.68 µM (active),0.531 µM (active),0.335 µM (active),–,30.1 µM [inconclusive] (active),–,–,–,19 µM (active),inactive,–,13.9 µM (active),inactive,inactive,0.596 µM (active),1.06 µM (active)
CCCCCc1cc(O)c2c(c1)OC(C)(C)[C@@H]1CCC(C)=C[C@@H]21,inactive,inactive,inactive,–,–,13.3 µM (active),10.6 µM (active),inactive,inactive,–,inactive,9.44 µM (active),–,inactive,7.94 µM (active),3.76 µM (active),inactive,–,–,–
C=C[C@H]1CN2CC[C@H]1C[C@@H]2[C@@H](O)c1ccnc2ccccc12,inactive,inactive,inactive,inactive,inactive,–,–,inactive,–,–,–,inactive,inactive,inactive,inactive,8.41 µM (active),inactive,inactive,inactive,inactive
Cc1cc(C)cc(C(=O)OC2C[C@H]3CC[C@@H](C2)N3C)c1 (some centres undefined),inactive,–,inactive,inactive,–,1.88 µM (active),5.31 µM (active),inactive,inactive,inactive,inactive,–,–,–,–,–,–,–,18.8 µM (active),–
C[C@]12CCC(=O)C=C1C=C[C@@H]1[C@@H]2CC[C@@]2(C)[C@H]1CC[C@@]2(O)CCC(=O)O,–,inactive,inactive,inactive,inactive,–,–,inactive,–,–,–,inactive,inactive,inactive,inactive,inactive,–,–,inactive,inactive
CN1CCCC(=C(c2cccs2)c2cccs2)C1,–,inactive,inactive,–,inactive,inactive,–,inactive,inactive,inactive,inactive,inactive,inactive,inactive,inactive,–,–,inactive,inactive,inactive
CN(C)[C@H](Cc1ccccc1)c1ccccc1,inactive,inactive,–,inactive,inactive,inactive,inactive,inactive,inactive,inactive,inactive,inactive,inactive,inactive,inactive,inactive,inactive,inactive,inactive,inactive
CN1c2ccccc2C(NCCCCCCC(=O)O)c2ccc(Cl)cc2S1(=O)=O (centres undefined),–,inactive,–,inactive,inactive,–,–,inactive,inactive,inactive,inactive,inactive,inactive,–,7.94 µM (active),–,inactive,–,–,–
CNC1(c2ccccc2Cl)CCCCC1=O (centres undefined),–,inactive,inactive,inactive,inactive,inactive,inactive,inactive,inactive,inactive,inactive,inactive,inactive,–,–,–,–,inactive,inactive,–
CNC(=O)Oc1ccccc1C(=O)Nc1ccccc1,inactive,inactive,inactive,inactive,–,–,29.8 µM (active),inactive,inactive,–,–,23.7 µM (active),inactive,14.1 µM (active),22.4 µM (active),5.96 µM (active),–,inactive,–,inactive
